DT40 TDP1 CPT: qHTS for Inhibitors of human tyrosyl-DNA phosphodiesterase 1 (TDP1): qHTS in cells in presence of CPT; chicken DT40 Tdp1-/-;hTDP1 cells + 20 nM CPT, ATP luminescence, 48 h; AID 686979, 2013; Potency, µM (highest dose often 46.2 µM), hits mostly inhibitors; hit rate 12% among 420,000; note: nearly all actives have a fitted effect of over 55% in size
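Chicken DT40 Tdp1-/- cells stably complemented with human TDP1 were seeded at 400 cells/well in medium containing 20 nM camptothecin, exposed to pin-transferred compounds, and grown at 37 °C for at least 48 hr. Viability was read as ATP luminescence.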
D3 ag: qHTS of D3 Dopamine Receptor Agonist: qHTS | D(3) dopamine receptor (Homo sapiens), P35462 | D3R DiscoveRx beta-arrestin cells, luminescence, 90 min | max activation, % | hit rate 0.58% among 410,000; in the data active = max activation above about 30%
Target sequence (P35462 whole entry, looked up): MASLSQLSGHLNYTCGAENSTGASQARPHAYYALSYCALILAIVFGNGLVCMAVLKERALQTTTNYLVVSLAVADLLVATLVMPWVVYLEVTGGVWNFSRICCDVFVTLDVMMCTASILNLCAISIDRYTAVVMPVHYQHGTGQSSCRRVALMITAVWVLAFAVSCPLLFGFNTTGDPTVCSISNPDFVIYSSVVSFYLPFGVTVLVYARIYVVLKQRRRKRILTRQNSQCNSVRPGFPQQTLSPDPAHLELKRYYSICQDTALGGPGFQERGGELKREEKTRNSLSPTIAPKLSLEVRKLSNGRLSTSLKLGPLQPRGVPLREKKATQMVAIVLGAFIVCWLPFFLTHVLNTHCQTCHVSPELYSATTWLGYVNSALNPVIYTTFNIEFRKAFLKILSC
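Agonist-mode cell screen: cells plated at 1500/well and incubated overnight at 37 °C, then exposed to library compounds for 90 min at 37 °C. Detection reagent was added for 30–60 min at room temperature, and luminescence was read.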
IL-1B inflam inh: qHTS for Inhibitors of Inflammasome Signaling: IL-1-beta AlphaLISA Primary Screen; THP-1 LPS/ATP IL-1B secretion, AlphaLISA, 16 h; hits give low values; activity change, % at 57.5 µM; hit rate 4.7% among 360,000; AID 743279, 2014; in the data active = activity change below about -50%; inconclusive = mostly about -30% to -49%
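THP-1 cells pretreated 1 hr with compounds (up to 57.5 uM final), then stimulated with LPS (250 ng/mL final) plus ATP (1.25 mM final); secreted IL-1B measured by AlphaLISA after 16 hr, decreased signal indicating inhibition.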
DT40 TDP1 no CPT: qHTS for Inhibitors of human tyrosyl-DNA phosphodiesterase 1 (TDP1): qHTS in cells in absence of CPT; DT40 Tdp1-/- hTDP1 cells, no CPT, ATP luminescence, 48 h; Potency, µM (doses to about 46.2 µM), hits mostly inhibitors; hit rate 15% among 420,000; note: nearly all actives have a fitted effect of over 55% in size
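DT40 Tdp1-/-;hTDP1 cells, no CPT (DMSO vehicle only), 400 cells/well; compounds pin-transferred; ≥48 hr, 37 °C; CellTiter-Glo 30 min RT dark, luminescence read.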
ClpP mod: qHTS Assay for Activators of ClpP. purified B. subtilis ClpP, FRET peptide cleavage, 20 min. Potency, µM (highest dose often 57.5 µM). hit rate 1.9% among 340,000; active = well fitted falling curve with a large enough effect; inconclusive = small, poorly fitted or top-dose-only effect; inactive = no such curve, though single readings can be large or run the other way; note: the source files actives as falling curves though it sought activators and does not explain the sign; nearly all actives have a fitted effect of over 65% in size
Target sequence (P80244 whole entry, looked up): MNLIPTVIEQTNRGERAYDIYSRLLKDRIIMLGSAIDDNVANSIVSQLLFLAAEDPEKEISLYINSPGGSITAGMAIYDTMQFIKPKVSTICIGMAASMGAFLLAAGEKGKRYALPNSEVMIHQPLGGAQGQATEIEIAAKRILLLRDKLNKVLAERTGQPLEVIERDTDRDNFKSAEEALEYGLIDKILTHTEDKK
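FRET quenching reversal measured ClpP activation: 10 microg/mL B. subtilis ClpP at pH 8 with the FRET-FV decapeptide, read at 430 nm after 320 nm excitation. The 20-min minus 0-min signal was scaled between DMSO/no-enzyme wells and ADEP (5.8 microM final).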
D3 antag: qHTS of D3 Dopamine Receptor Antagonist: qHTS | max response, negative = inhibition, % | D(3) dopamine receptor (Homo sapiens), P35462 | AID 652054, 2013 | D3R cells, DiscoveRx beta-arrestin luminescence, antagonist mode; hits give low values | hit rate 2.5% among 360,000; in the data active = max response below about -50%; inconclusive = no clear call, values can overlap the other calls
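Cells plated overnight at 1500 cells/well, then exposed to library compounds with dopamine controls for 90 minutes at 37 degrees C. DiscoveRx reagent added for 30–60 minutes at room temperature; luminescence read, quantitative HTS format.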
Numbers stand for hits; i = inactive; ? = inconclusive; nt = not tested or not shown; ! = not confirmed by another sample. An excerpt weighted towards active compounds, which were near 21% of everything screened. Unless noted, calls come from the whole dose curve; as a rule, active = well fitted inhibition curve with a large enough effect; inconclusive = small, poorly fitted or top-dose-only effect; inactive = flat fitted curve, though single readings scatter.

SMILES	DT40 TDP1 CPT	D3 ag	IL-1B inflam inh	DT40 TDP1 no CPT	ClpP mod	D3 antag
O=C(c1ccc(Br)cc1)N(c1ccccn1)C1CCCCC1	?	i	i	15µM	i	i
O=C(Nc1cccc(S(=O)(=O)N2CCOCC2)c1)c1ccc2ccccc2n1	?	i	i	?	i	i
CC(C)C[C@H](NC(=O)c1nc[nH]c1C(=O)NC1CCN(C(=O)OC(C)(C)C)CC1)C(=O)OCc1ccccc1	?	i	-79	?	i	i
CC(OC(=O)CSc1ccc([N+](=O)[O-])cc1)C(=O)NCc1ccccc1 (stereo unspecified)	21µM	i	i	16µM	nt	i
NC(N)=NC1=NC(=O)C(Cc2ccccc2)S1 (stereo unspecified)	i	i	i	i	i	i
COc1cc(NS(=O)(=O)c2cn(C)cn2)cc(OC)c1OC	i	i	i	i	i	i
C[C@@H]1CN([C@H](C)CO)C(=O)c2cc(NC(=O)Nc3ccc(F)cc3)ccc2O[C@@H](C)CCCCO[C@H]1CN(C)S(=O)(=O)c1ccc(Cl)cc1	26µM	i	nt	?	i	i
C(=C\c1cccs1)/c1ccccn1	i	nt	nt	i	i	nt
COc1ccc(NC(=O)C2CCC(N3C(=O)C4CCCCC4C3=O)CC2)cc1 (stereo unspecified)	i	i	i	i	i	i
O=C(Nc1cc(Cl)cc(Cl)c1)Nc1cnccn1	?	i	i	16.4µM	i	i
CCOc1c(Br)cc(C(N)=O)cc1OC	i	i	i	i	i	i
CCNc1ccc(Br)cc(C(=O)/C=C/c2c(Cl)cccc2Cl)c1=O	5.2µM	i	-96	4.6µM	i	-66
O=C(Nc1ccc(Br)cc1)N1CCC(CN2CCCC2)CC1	?	i	nt	i	i	nt
O=C(Nc1ccc(N2CCOCC2)cc1)c1cc(-c2ccncc2)nc2ccccc12	20.6µM	i	i	?	i	i
CC(C)[C@H](CN1CCC[C@H]1CN1C(N)=NC[C@H]1C(C)C)N1C[C@@H](Cc2ccccc2)N(CCCC2CCCC2)C1=N	?	i	-59.8	?	i	i
C=CCN(C(=O)c1ccccc1)c1ccc(OC)cc1	12.6µM	i	i	22.4µM	i	i
COc1ccc(NC(=O)CCN2CCN(Cc3ccccc3)CC2)c(OC)c1	i	i	i	?	i	?
COc1ccc(-c2cn3c(n2)sc2cc(C(=O)Nc4cc(Cl)ccc4C)ccc23)cc1	6.5µM	i	nt	2.9µM	?	nt
O=C1CC(c2ccc(F)cc2)CC2=C1C(c1ccc([N+](=O)[O-])o1)Nc1ccccc1N2 (stereo unspecified)	?	i	-74	16µM	nt	i
CN(CC(=O)Nc1c(Cl)cccc1Cl)C(=O)c1cccc(-n2cccc2)c1	16µM	i	i	i	nt	i
O=C(NCC1(N2CCOCC2)CCCCC1)c1cccc(S(=O)(=O)N2CCc3ccccc3C2)c1	18µM	i	i	?	i	i
Cc1nc2ccccn2c(=O)c1NC(=O)c1ccc(C(F)(F)F)cc1	i	i	nt	?	i	nt
CCN(CC)c1ccc(NC(=O)C2CCCN(S(=O)(=O)c3ccc4c(c3)oc(=O)n4C)C2)c(C)c1 (stereo unspecified)	21µM	i	nt	10µM	i	nt
Nc1nc(N)c(Cc2ccc(Cl)cc2Cl)c(N)n1	26µM	i	i	23µM	nt	i
CCCCSc1nc2c([nH]1)c(=S)n(C)c(=O)n2C	1.3µM	i	i	1.2µM	i	i
SMILES	DT40 TDP1 CPT	D3 ag	IL-1B inflam inh	DT40 TDP1 no CPT	ClpP mod	D3 antag
CSCCC(c1nc2ccccc2[nH]1)n1c(=O)c(-c2ccco2)nc2ccccc21 (stereo unspecified)	12µM	i	?	23µM	i	i
COc1cc(-c2cc(NC=O)c3ncc(-c4ccc(F)cc4)n3c2)cc(OC)c1OC	?	i	i	?	?	i
O=C(Nc1cccnc1)c1cnn2c(C(F)F)cc(C3CC3)nc12	15µM	i	i	5.2µM	i	i
CC(C)C[C@@H](CN1CCC[C@@H]1CN1C(=O)C(=O)NC[C@@H]1Cc1ccc(O)cc1)N1C[C@H](Cc2ccc(O)cc2)N(CC2CCCCCC2)C(=O)C1=O	i	i	i	i	i	i
Cc1ccc(S(=O)(=O)N2CCCC2CNC(=O)c2ccccc2)cc1 (stereo unspecified)	?	i	i	i	i	i
Cc1nc2c(OCc3ccc(C(F)(F)F)cc3)cccn2c1N(C)C(=O)CCC1CCCC1	?	i	i	?	i	i
O=C(Nc1cccc(S(=O)(=O)N2CCCC2)c1)c1ccc2ccccc2n1	20.6µM	i	?	23.1µM	nt	i
COc1cccc(NC(=S)N2CCC(Cc3ccccc3)CC2)c1	21µM	i	i	?	i	i
Cc1ccc(C(C)C)c(OCC(=O)Nc2ccc(Cl)cn2)c1	i	i	i	i	i	i
Cc1ccc(-c2csc(NCCn3c(C)nc4cc(C(F)(F)F)ccc43)n2)cc1	?	i	i	?	i	i
CCCCNCc1cc(OCC)c(OCC)cc1Br	i	i	i	?	nt	i
